In PubChem BioAssay (Tox21):
Records with an inconclusive call do not appear. Calls of active or inactive are those of the source. The call rests on the fitted dose curve; in most records, active means well fitted cell-killing curve with a large enough effect in the repeat runs; inconclusive means weak or mixed curves; inactive means flat fitted curve, though single readings scatter.

Assay: qHTS assay to identify small molecule antagonists of the estrogen related receptor (ERR) signaling pathway from Tox21 library - cell viability counter screen (AID 1224834); further: nearly all actives have a fitted effect of over 30% in size
Settings: ERR reporter cells viability, CellTiter-Fluor, 17.5 h; series mostly up to 92.4 µM; viability change, negative = cytotoxic: at the top concentration
Excerpt: National Center for Advancing Translational Sciences [NCATS]
NIH Chemical Genomics Center [NCGC]
U.S. Environmental Protection Agency [EPA]
National Institutes of Environmental Health Sciences [NIEHS]
National Toxicology Program [NTP]
U.S. Food and Drug Administration [FDA]
Estrogen related receptors (ERRs), the first orphan nuclear receptors discovered, play an important role in the control of cellular energy metabolism. ERRs are required for high-energy production in response to the environmental challenges. ERR-alpha was also identified as an adverse marker for breast cancer progression; ERR-alpha-positive tumors have a poor prognosis. To screen and to identify environmental compounds that perturb the ERR signaling pathways could provide valuable information for potential therapeutic or preventive measures in the treatment of metabolic disease. To differentiate true ERR antagonists or agonist from cytotoxic substances, the assay is multiplexed with cell viability assay.
Tox21 Assay Protocol Summary:
The ERR cells were dispensed at 2,000 cells/5 ul/well in 1536-well white plates using a Multidrop dispenser. After the assay plates were incubated at a 37 C/5% CO2 incubator for 6 hours, 23 nL of compounds dissolved in DMSO, positive and negative controls or DMSO only was transferred to the assay plate by a pin tool. The plates were incubated at 37 C for 17.5 hours. 1 ul/well of CellTiter-Fluor reagent was added into the assay plates using a Flying Reagent Dispenser. After 30-minute incubation at 37 C/5% CO2, the fluorescence intensity in the plates was measured using a ViewLux plate reader.
On the % scale 0 is the no-effect control and ±100 the full control effect; potency means the concentration at half of the fitted maximal effect.

Row | Compound | viability change, negative = cytotoxic | Potency
1 | O=C(O)c1cc(Cl)cc(Cl)c1O | 0.0087% (inactive) | 
2 | CC[C@H]1OC(=O)[C@H](C)[C@@H](O[C@H]2C[C@@](C)(OC)[C@@H](O)[C@H](C)O2)[C@H](C)[C@@H](O[C@@H]2O[C@H](C)C[C@H](N(C)C)[C@H]2O)[C@](C)(O)C[C@@H](C)CN(C)[C@H](C)[C@@H](O)[C@]1(C)O | -9.27% [at 42.5 µM] (inactive) | 
3 | CC(C)(O)c1coc(S(=O)(=O)NC(=O)Nc2c3c(cc4c2CCC4)CCC3)c1 | 1.92% (inactive) | 
4 | ClC1=C(Cl)C1(Cl)Cl | 8.05% (inactive) | 
5 | O=C(c1ccccc1)C1CCC1 | 4.99% (inactive) | 
6 | CCCCCC | 1.5% (inactive) | 
7 | O=c1[nH]c2cc(C(F)(F)F)c(N3CCOCC3)cc2n(CP(=O)(O)O)c1=O | 8.91% [at 42.5 µM] (inactive) | 
8 | CCN(CC)C(=O)N1CCN(C)CC1 | 4.51% [at 42.5 µM] (inactive) | 
9 | O=C1c2ccccc2C(=O)c2c(O)ccc(O)c21 | -7.19% (inactive) | 
10 | CCC1CCC(CCC(=O)O)C1 (stereo not given) | -0.445% (inactive) | 
11 | CC(C)(C(=O)c1cccnc1)c1cccnc1 | 5.79% [at 42.5 µM] (inactive) | 
12 | O=C1CC[C@@H](C(=O)O)N1 | 0.893% [at 42.5 µM] (inactive) | 
13 | CCCCCCCCCCCSCC(=O)O | -0.409% (inactive) | 
14 | CC(=O)OCC(C)C | -4.32% (inactive) | 
15 | CC(C)(C)S | 5.82% (inactive) | 
16 | COC(CC(C)CCCC(C)(C)O)OC (stereo not given) | 1.29% (inactive) | 
17 | Cc1ccc(Nc2c(F)cccc2Cl)c(CC(=O)O)c1 | 0.421% [at 42.5 µM] (inactive) | 
18 | CCCOC(=O)c1c(Cl)c(Cl)c(Cl)c(Cl)c1C(=O)OCCC | 1.48% (inactive) | 
19 | CC(C)C(=O)OCCOc1ccccc1 | 0.55% (inactive) | 
20 | CC(C)c1ccc(C(=O)N=C(N)N)cc1S(C)(=O)=O | 0.389% [at 42.5 µM] (inactive) | 

Row | Compound | viability change, negative = cytotoxic | Potency
21 | CN=C(N)NC(=O)Nc1c(C)cccc1C | 5.74% [at 42.5 µM] (inactive) | 
22 | C1CCCCC1 | 2.09% (inactive) | 
23 | CCN(CC)c1ccc(C(=C2C=CC(=[N+](CC)CC)C=C2)c2ccc(S(=O)(=O)O)cc2S(=O)(=O)[O-])cc1 |  | 21.7 µM (active)
24 | CCCCCCOC(=O)CCCCC | 0.915% (inactive) | 
25 | CCC(C)(C)C(=O)O | 5.01% (inactive) | 
26 | COc1ccc(-n2nc(C(F)F)cc2-c2ccc(S(C)=O)cc2)cc1 (stereo not given) | -3.41% (inactive) | 
27 | C/C(C=O)=C\c1ccccc1 | 0.717% (inactive) | 
28 | CC(C)C(O)C(C)(C)CO (stereo not given) |  | 0.631 µM (active)
29 | O=C(O)CNC(=O)c1ccccc1I | 1.57% [at 42.5 µM] (inactive) | 
30 | CC(=O)NNC(C)=O | -2.13% (inactive) | 
31 | O=CNNC=O | -4.38% (inactive) | 
32 | COc1ccc(-c2cc(C(F)F)nn2-c2ccc(S(N)(=O)=O)cc2)cc1F | -4.28% [at 42.5 µM] (inactive) | 
33 | Nc1nc(-c2ccc([N+](=O)[O-])cc2)cs1 | -10.4% (inactive) | 
34 | CCCCCCCC(=O)OCCCCCC | -3.95% (inactive) | 
35 | CCCCCCCCCCCCCCN(C)C | -1.07% [at 19 µM] (inactive) | 
36 | COC(=O)c1sccc1S(N)(=O)=O | 1.2% (inactive) | 
37 | Nc1ccn([C@H]2CS[C@@H](CO)O2)c(=O)n1 | 1.66% (inactive) | 
38 | CC(C)N(C)C | 2.27% (inactive) | 
39 | CCSC(=O)N(CC)CC | 3.79% (inactive) | 
40 | C[C@H](CS)C(=O)N1CCC[C@H]1C(=O)O | 3.65% [at 42.5 µM] (inactive) | 
